Source: PubChem BioAssay (National Center for Advancing Translational Sciences (NCATS))
A selection: hits, their analogues and other compounds. The true share with any hit is near 2.7%.
IP6K1 inh = IP6K1 kinase inhibition; actives 0.81% (n = 140,000); activity change, % (series mostly up to about 58 µM); IP6K1 kinase, ADP-Glo luminescence, 2 h; stronger effect = lower value; Q92551; in the data active = activity change below about -25%; note: % is set by controls: 0 for no effect and ±100 for the full control effect
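ADP-Glo luminescence measures ADP made by human IP6K1 during a 2 h RT reaction with ATP/IP6 (mix at 1.3 mM/130 uM); top library doses 57.5 and 19.1 uM final.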
KDM5B inhibitor = inhibitors of human KDM5B histone demethylase | Q9UGL1 | AID 1347165 | Potency, µM (doses to about 57.7 µM), usual class: inhibitors | actives 2.6% (n = 220,000) | KDM5B demethylase, FDH-coupled NADH fluorescence (FDH is formaldehyde dehydrogenase); note: potency is the fitted concentration of half-maximal effect; 0% is about no effect; nearly all actives have a fitted effect of over 70% in size
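Inhibition is measured as reduced NADH fluorescence generation from FDH coupling to formaldehyde release. Truncated KDM5BΔAP at 200 nM final acts on H3K4me3 peptide (12.5 µM in substrate mix) in pH 7.5 HEPES buffer with Tween-20, 30 min, room temperature.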
Active calls of the source: *; i = inactive; ? = inconclusive; nt = no result given.

SMILES | IP6K1 inh | KDM5B inhibitor
CCOc1ccccc1CN(CCc1ccc2c(c1)OCO2)Cc1cccc(OC)c1OC | -1.0 | ?
Cc1oc(C(O)c2ccccc2F)nc1C(=O)Nc1ccc(C(N)=O)cc1 (stereo unspecified) | -5.0 | i
Cc1cc(C)cc(-c2nc3cc(NC(=O)c4ccc5c(c4)OCO5)ccc3o2)c1 | nt | i
CCOc1cc(C2C(C(=O)OC)=C(C)NC3=C2C(=O)c2ccccc23)c(Br)cc1OC (stereo unspecified) | -2.2 | ?
COc1ccc(/C=C2\Oc3cc(OS(=O)(=O)c4ccccc4)ccc3C2=O)c(OC)c1OC | nt | i
c1coc(-c2ccnc(N[C@H]3CO[C@H]4[C@@H]3OC[C@@H]4NCC3CCCCC3)n2)c1 | 0.5 | 31.6µM*
Cc1ccc(Nc2ccnc(N3CCCN(C(=O)NC4CCCC4)C3)n2)cc1 | 2.9 | nt
O=C(NC1(C(F)(F)F)C(=O)Nc2c1c(=O)[nH]c(=O)n2-c1ccc(F)cc1)c1ccco1 (stereo unspecified) | nt | i
Cc1cc(=O)n(CC(=O)Nc2cccc(C(C)C)c2)c(N2CCc3ccccc3C2)n1 | 26.1 | 22.4µM*
C[S+](=O)([O-])c1ccc(-c2cc(C(=O)NCC(F)(F)F)nn3cccc23)cc1 | -1.7 | nt
COc1cc(C2CC(=O)N(c3sc4c(c3C#N)CCCC4)C3=C2C(=O)CCC3)cc(OC)c1OC (stereo unspecified) | nt | i
O=C1CCC(CNC(=O)c2nc(-c3ccccc3)cc3[nH]ccc23)N1 (stereo unspecified) | -18.9 | 31.6µM*
CCCn1cc2c3c(cccc31)CN(C(=O)COc1ccc(F)cc1)CC2 | 23.1 | 31.6µM*
COc1cccc(-c2c(C(=O)NC3CCCCC3)nc3sccn23)c1 | -8.4 | nt
C=CCNc1nc(C(=O)OCC(=O)NC(C)c2ccc(F)cc2)cs1 (stereo unspecified) | nt | i
CC(C)(C)OC(=O)NCCC(=O)NC1CCCCC1 | nt | i
O=c1c2nc(-c3cccc(C(F)(F)F)c3)ccc2ncn1Cc1ccccn1 | -8.9 | ?
COc1ccc(Cl)cc1NC(=O)CCC1CCCN(S(=O)(=O)C2CC2)C1 (stereo unspecified) | 12.0 | i
Cn1ncc2c(C(=O)NCCc3ccc(Cl)cc3)cc(-c3cccnc3)nc21 | 5.6 | nt
Cc1cc(Cl)ccc1OCC(=O)NC1CCN(C(C)C)CC1 | nt | i
Cc1cc(C(=O)N2C[C@@H](COCC3CC3)[C@H](c3ccccn3)C2)n[nH]1 | 1.7 | i
Oc1[nH]c2ccccc2c1N=Nc1ccccc1 | nt | i
COc1ccc(N2CCN(CC(O)COc3cc(C)cc(C)c3)CC2)cc1 (stereo unspecified) | nt | i
Cn1ccc2cc(-c3ccc4ncn(Cc5ccccn5)c(=O)c4n3)ccc21 | -8.0 | i
O=c1cc(N2CCOCC2)oc2c(-c3ccncc3)nccc12 | -4.9 | 35.5µM*
SMILES | IP6K1 inh | KDM5B inhibitor
CCN(CC)Cc1cnc2c(C(=O)NC3CCC3)cnn2c1 | -2.4 | ?
Cc1ccc(CNC(=O)CCc2ccnc(N3CCCC3)c2)cc1 | -4.9 | 31.6µM*
O=C(O)C/C(=C/c1cccc(/C=C(/CC(=O)O)c2nc3ccccc3o2)c1)c1nc2ccccc2o1 | nt | i
CC(C)OCCCNC(=O)C1CCN(Cc2ccccc2-c2ccccc2F)CC1 | 7.6 | nt
Cc1cc(-c2nc(-c3c(C)noc3C)cc3c2cc(C)n3CCN(C)C)ccn1 | -6.7 | 35.5µM*
O=C(CCc1ccnc(N2CCCC2)c1)N1CCN(c2cccc(Cl)c2)CC1 | -4.1 | 22.4µM*
CN1CCC2(C1)CN(Cc1ccccc1)c1ccc(C(=O)NCC3CC3)cc12 (stereo unspecified) | 0.7 | 35.5µM*
O=C1CC2(CCN(C(=O)c3ccccc3F)CC2)Oc2ccccc21 | 8.8 | 25.1µM*
O=C(NCc1cccs1)c1cc(-c2cccs2)c2cccn2n1 | -2.0 | nt
CC(=O)N1CCN(c2cncc(C(=O)N3CCOCC3)n2)CC(O)C1 (stereo unspecified) | 10.2 | 22.4µM*
Cc1c(C)n(CCCN2CCOCC2)c2ncn3nc(-c4ccccn4)nc3c12 | nt | i
CC(=O)Nc1ccc(S(=O)(=O)N[C@H]2CO[C@H]3[C@@H]2OC[C@@H]3Nc2nccc(-c3ccco3)n2)cc1 | 16.6 | 22.4µM*
COc1ccc(NC(=O)c2cccc3c2CCN3C(=O)Nc2ccc(F)cc2)cc1 | -15.6 | i
Fc1ccc(-c2nc(COc3ccccc3Br)co2)cc1 | nt | i
O=C(Nc1cccc2ncccc12)c1ccc([N+](=O)[O-])cc1 | nt | i
O=C(NCc1cccnc1)c1nc(-c2ccc(Cl)cc2)c2ccccn12 | 14.8 | 28.2µM*
CCn1c(C)c(C(C)=O)c2cc(OCC(O)CN3CCCCC3)ccc21 (stereo unspecified) | nt | i
Cc1cccc(NC(=O)CCl)c1C | nt | i
COc1ccc2c(c1)CCCN2C1CNC1 | -12.3 | 126µM*
COCCCNC(=O)c1ccc2c(c1)n(Cc1ccccc1)c(=O)c1ccnn12 | 0.5 | ?
COc1ccc(OC)c(S(=O)(=O)N2CCC(c3nc(-c4cccn4C)no3)CC2)c1 | 7.6 | nt
CN(C)c1cccc(-c2nccc3c(=O)cc(N4CCOCC4)oc23)c1 | -23.0 | 35.5µM*
